Calls of active or inactive are those of the source. Unless noted, how the calls were made is not given here.
Assays:
[1] = test system: XIP peptide (Xip251-270) binding; assay: XIP fragment 251-270 binding compounds – biochemical, small-molecule microarray, fluorescence 635/667 nm, 0.1 µg/mL protein, primary screen (AID 1182); settings: fluorescent protein binding, 635 nm, higher = more signal, called active from +8 up or from −8 down
[2] = test system: XIP peptide (Xip251-270); assay: compounds binding XIP fragment 251-270 – biochemical, small-molecule microarray, fluorescence 635/667 nm, 0.5 µg/mL protein, primary screen (AID 1183); settings: fluorescence 635 nm, higher = more signal
[3] = blood-stage malaria parasite viability loss – strain 3D7, DAPI fluorescence, 100 nL, primary screen (AID 1184);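 further: parasites grown inside human red blood cells in medium with human serum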; settings: P. falciparum 3D7 growth, 3 d, higher = more signal
[4] = target: Homeobox protein Hox-A13 (Mus musculus) (UniProt Q62424); assay: disruptors of Hoxa13 oligonucleotide interaction – biochemical, fluorescence polarization, labeled oligonucleotide, primary screen (AID 1185); settings: Hoxa13:DNA binding, 15 min, higher = more signal, called active from +8 up or from −8 down
[5] = blockers of DNA damage checkpoint Chk1 activation – imaging, HeLa, hydroxyurea, phospho-Chk1 antibody, percent positive cells, primary screen (AID 1186); settings: hydroxyurea-induced phospho-Chk1 immunofluorescence imaging, higher = more signal
[6] = blockers of DNA damage checkpoint Chk1 activation – imaging, HeLa, hydroxyurea, phospho-Chk1 nuclear intensity, primary screen (AID 1187); settings: hydroxyurea-induced phospho-Chk1 immunofluorescence imaging, higher = more signal

Homeobox protein Hox-A13 (Mus musculus), sequence (Q62424 whole entry, looked up): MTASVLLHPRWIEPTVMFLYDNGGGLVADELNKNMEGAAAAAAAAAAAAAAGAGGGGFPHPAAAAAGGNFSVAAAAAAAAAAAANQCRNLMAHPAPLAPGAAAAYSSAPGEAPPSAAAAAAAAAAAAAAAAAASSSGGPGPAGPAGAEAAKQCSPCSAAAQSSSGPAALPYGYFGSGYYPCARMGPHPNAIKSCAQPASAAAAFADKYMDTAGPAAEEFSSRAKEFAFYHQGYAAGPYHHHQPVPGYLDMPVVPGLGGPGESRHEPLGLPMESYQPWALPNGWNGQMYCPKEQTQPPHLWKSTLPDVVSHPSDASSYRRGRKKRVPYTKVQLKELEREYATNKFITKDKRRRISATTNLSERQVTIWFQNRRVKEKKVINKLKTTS

SMILES | composite z-score [1] | composite z-score [2] | z-score [3] | z-score [4] | z-score [5] | z-score [6]
COCCOC(=O)N1C(=O)[C@@]2(c3cc(C#CCNC(N)=O)ccc31)[C@H](c1ccc(OCCO)cc1)N1[C@H](c3ccccc3)[C@H](c3ccccc3)OC(=O)[C@H]1[C@@H]2C(=O)N1CCN(c2ncccn2)CC1 | -0.299 (inactive) | 0.245 | -1.91 | 0.513 (inactive) | -0.117 (inactive) | -0.434 (inactive)
CCCC=C(CCC)[C@@H](NS(=O)(=O)CC)c1ccccc1 | -0.255 (inactive) | 0.52 | -0.977 | -0.298 (inactive) | 0.304 (inactive) | 0.408 (inactive)
OCc1ccc(-c2cc[n+](Cc3cccc(OC(F)(F)F)c3)cc2)cc1 | 1.18 (inactive) | 0.596 | -1.63 | -6.13 (inactive) | 0.258 (inactive) | 0.666 (inactive)
C=C(C)[C@@H]1CC=C(C(O)C2C=CC3C(=O)N(C4CCCCC4)C(=O)C3N2Nc2ccc(OC)cc2)CC1 (some centres not stated) | 0.376 (inactive) | 0.505 | -0.409 | -3.47 (inactive) | -0.385 (inactive) | -0.393 (inactive)
COC(=O)C(CC#Cc1ccc2c(c1)[C@]1(C(=O)N2)[C@H](C(=O)N2CCc3cc(OC)c(OC)cc3C2)[C@H]2C(=O)O[C@H](c3ccccc3)[C@H](c3ccccc3)N2[C@@H]1c1ccc(OCCO)cc1)C(=O)OC | 0.916 (inactive) | 0.761 | -1.76 | -10.5 (active) | -0.197 (inactive) | 0.277 (inactive)
C=CCN1C(=O)[C@@]2(O[C@@H](CCO)[C@H]([Si](C)(C)c3ccc(OC)cc3)[C@H]2C)c2cc(NC(=O)[C@H](C)O)ccc21 | 0.395 (inactive) | 0.603 | -2.83 | -5.68 (inactive) | -0.455 (inactive) | 0.18 (inactive)
CCCC[C@H]1OB(O)C[C@H]2C1=C(COc1ccccc1)Cn1c(=O)n(-c3ccccc3)c(=O)n12 | 1.9 (inactive) | 0.286 | -0.902 | -7.43 (inactive) | -0.309 (inactive) | -0.247 (inactive)
COc1ccc([Si](C)(C)[C@@H]2[C@@H](CCO)O[C@]3(C(=O)N(Cc4ccccc4)c4ccc(N5CCCCC5=O)cc43)[C@H]2C)cc1 | 2.38 (inactive) | 0.565 | -2.89 | -4.29 (inactive) | -1.71 (inactive) | -1.73 (inactive)
COCCCNC(=O)[C@@]1(Cc2ccccc2I)c2ccccc2C(=O)N(Cc2ccccc2Cl)[C@H]1c1ccc(CO)cc1 | 1.75 (inactive) | 0.595 | -1.22 | -4.93 (inactive) | -0.152 (inactive) | 0.187 (inactive)
COCCCNC(=O)[C@@H]1c2ccccc2C(=O)N(Cc2cc(F)cc(C(F)(F)F)c2)[C@H]1c1ccc(CO)cc1 | -0.0408 (inactive) | -0.0784 | -0.288 | -2.79 (inactive) | 0.0176 (inactive) | -0.299 (inactive)
COc1ccc(CCNC(=O)[C@@H]2c3ccccc3C(=O)N(Cc3ccccc3)[C@H]2c2ccc(CO)cc2)cc1 | 1.09 (inactive) | 0.619 | -1.08 | -3.2 (inactive) | -0.938 (inactive) | -1.38 (inactive)
COCCOC(=O)N1C(=O)[C@@]2(c3cc(C#CC4(O)CCCCCC4)ccc31)[C@H](C(=O)N1CCc3cc(OC)c(OC)cc3C1)[C@H]1C(=O)O[C@H](c3ccccc3)[C@H](c3ccccc3)N1[C@@H]2c1ccccc1OCCO | -0.0915 (inactive) | 0.771 | -1.99 | 0.772 (inactive) | 0.286 (inactive) | 1.13 (inactive)
O=C1C2C=CC(C(O)c3ccc(Br)cc3)N(Nc3ccccc3)C2C(=O)N1c1ccccc1 (configuration not stated) | 0.65 (inactive) | 0.324 | -0.18 | -3.62 (inactive) | 0.348 (inactive) | 0.453 (inactive)
C=C(COC)/C(=C/C[C@@H](OC(=O)c1ccncc1)c1cccc(OCCO)c1)c1cc(C(=O)OC)ccc1OC | 0.658 (inactive) | 0.657 | -2.38 | -4.58 (inactive) | 0.0182 (inactive) | 0.527 (inactive)
COCCOC(=O)N1C(=O)[C@@]2(c3ccccc31)[C@H](c1ccc(OCCO)cc1)N1[C@H](c3ccccc3)[C@H](c3ccccc3)OC(=O)[C@H]1[C@@H]2C(=O)NC[C@H](O)c1ccccc1 | 0.103 (inactive) | 0.808 | -1.64 | -4.23 (inactive) | 0.228 (inactive) | 0.726 (inactive)
COCCOC(=O)N1C(=O)[C@@]2(c3cc(C#CC4(O)CCCCCC4)ccc31)[C@H](C(=O)N1CCN(c3ncccn3)CC1)[C@H]1C(=O)O[C@H](c3ccccc3)[C@H](c3ccccc3)N1[C@@H]2c1ccc(O)cc1 | 0.119 (inactive) | 0.723 | -0.849 | -0.575 (inactive) | 0.133 (inactive) | 0.559 (inactive)
CCCNC(=O)[C@@H]1c2ccccc2C(=O)N(CC23CC4CC(CC(C4)C2)C3)[C@H]1c1ccc(CO)cc1 | 1.67 (inactive) | 0.773 | -2.3 | -4.87 (inactive) | 0.118 (inactive) | 0.0519 (inactive)
CCOC(=O)C[C@H]1[C@H](OC(=O)Cc2ccc3c(c2)OCO3)[C@@H](NC(=O)c2ccccc2)c2cc(OCCCO)ccc2N1C(=O)c1ccc2ccccc2n1 | -0.263 (inactive) | -0.101 | 0.93 | -3.68 (inactive) | -0.467 (inactive) | -0.259 (inactive)
C=CCC(OC(C)=O)[C@@H]1[C@@H](N(Cc2ccc(-c3ccccc3)cc2)C(=O)c2cccc3ccccc23)c2cc(OCCCO)ccc2N1C(=O)c1ccc2ccccc2n1 (some centres not stated) | -0.0607 (inactive) | 0.328 | -0.714 | -1.42 (inactive) | -0.606 (inactive) | -0.368 (inactive)
C=C(/C(=C/C[C@@H](OC(C)=O)c1ccccc1OCCO)c1cnc2ccccc2c1)C(C)C | 0.143 (inactive) | 0.339 | -2.62 | -5.18 (inactive) | 0.642 (inactive) | 0.0715 (inactive)
C[C@H]1ON(c2ccccc2)[C@@H](c2ccccc2)[C@@H]1C(=O)N1C(=O)OC[C@@H]1c1ccccc1 | -0.222 (inactive) | 0.195 | -0.968 | -2.12 (inactive) | -0.134 (inactive) | -0.154 (inactive)
COc1cccc(C)c1NC(=O)O[C@H]1[C@H](OC(=O)Nc2ccccc2)[C@H](OC(=O)Nc2ccccc2)[C@@H](OC)O[C@@H]1CO | 1.57 (inactive) | 0.401 | -1.51 | -5.38 (inactive) | -0.0198 (inactive) | 0.136 (inactive)

Reference: PubChem BioAssay
